# Experimental data taken from PubChem BioAssay (NCATS).
# Results filed as inconclusive are left out. A number with no mark means an inactive call. Active and inactive are the calls of the source. Calls come from the whole dose curve. Bridge positions count the residues as written; N and C are the ends. Peptide text beside a SMILES is read from it.
# Assay: Primary qHTS for Vero E6 cytotoxicity: counterscreen for inhibitors of SARS-S pseudo-typed particle cell entry (AID 1479150)
# Settings: cell viability; series mostly up to 57.1 µM; activity change, negative = cytotoxicity: at the top concentration
# % is set by controls: 0 for no effect and ±100 for the full control effect.
SMILES,outcome,"activity change, negative = cytotoxicity"
O=C(O)c1cc(O)c2c(c1)[C@H]([C@H]1c3cc(C(=O)O)cc(O)c3C(=O)c3c(O[C@@H]4O[C@H](CO)[C@@H](O)[C@H](O)[C@H]4O)cccc31)c1cccc(O[C@@H]3O[C@H](CO)[C@@H](O)[C@H](O)[C@H]3O)c1C2=O,inactive [at 26.4 µM],
CC1CCC(C(C)C)C(OC(=O)c2ccccc2O)C1 (stereo unspecified),,-0.305%
[Mn].[O]=[Mn][OH].[O]=[Mn][OH],,1.86%
CCCCC(CC)COc1ccc(-c2nc(-c3ccc(OC)cc3)nc(-c3ccc(OCC(CC)CCCC)cc3O)n2)c(O)c1 (stereo unspecified),,-1.62% [at 5.34 µM]
CC(C)(C)C(=O)OCOC(=O)[C@@H]1N2C(=O)[C@@H](N=CN3CCCCCC3)[C@H]2SC1(C)C,,2.35%
NCCCC[C@H](NC(=O)[C@@H]1CCCN1C(=O)[C@@H]1CSSC[C@H](NC(=O)CNC(=O)CNC(=O)CN)C(=O)N[C@@H](Cc2ccc(O)cc2)C(=O)N[C@@H](Cc2ccccc2)C(=O)N[C@@H](CCC(N)=O)C(=O)N[C@@H](CC(N)=O)C(=O)N1)C(=O)NCC(N)=O (H-GGGCYFQNCPKG-NH2; disulfide 4-9),inactive,
CN1c2c(nc(N)[nH]c2=O)NC[C@@H]1CNc1ccc(C(=O)N[C@@H](CCC(=O)O)C(=O)O)cc1,inactive [at 5.34 µM],
O=C(O)C(O)[C@H](O)[C@H](O)[C@H](O)[C@H](O)CO (stereo partly specified),inactive,
CC(=O)N(CC(C)C(=O)O)c1c(I)cc(I)c(N)c1I (stereo unspecified),inactive,
CCCCN(CCCC)C(=S)[S-].CCCCN(CCCC)C(=S)[S-].[Zn+2],inactive,
C=C1c2c(Cl)ccc(O)c2C(O)=C2C(=O)[C@@]3(O)C(O)=C(C(N)=O)C(=O)[C@@H](N(C)C)[C@@H]3[C@@H](O)[C@H]12,,-4.23%
C=CC1(C)CC(=O)C2(O)C(C)(O1)C(OC(C)=O)C(OC(=O)CCN(C)C)C1C(C)(C)CCC(O)C12C (stereo unspecified),,-2.74%
Cc1ccc(S(=O)(=O)O)cc1,inactive,
COc1cc(N)cn[n+]1-c1ccccc1,inactive,
COc1nc2ccc(Br)cc2cc1[C@@H](c1ccccc1)[C@@](O)(CCN(C)C)c1cccc2ccccc12,,3.12%
COc1ccc2c(=O)c(C)c(-c3ccccc3)oc2c1CN(C)C,,3.82%
O=C(Nc1ccc(O)cc1)c1ccccc1O,,-11.3%
COC1=C(C(=O)O)N2C(=O)[C@@H](NC(=O)[C@H](N)C3=CCC=CC3)[C@H]2SC1,inactive,
CCOC(=O)[C@@H](N)CS,inactive,
CO/N=C(\C(=O)N[C@@H]1C(=O)N2C(C(=O)OCOC(=O)C(C)(C)C)=C(/C=C\c3scnc3C)CS[C@H]12)c1csc(N)n1,inactive,
Cc1c(C)c2c(c(C)c1OC(=O)CCC(=O)O)CC[C@@](C)(CCC[C@H](C)CCC[C@H](C)CCCC(C)C)O2,,4.28%
C#C[C@]1(OC(C)=O)CC[C@H]2[C@@H]3CCC4=CC(=O)CC[C@@H]4[C@H]3CC[C@@]21C,,-7.27%
CCCCCCCCCCCCCCCCCC(=O)OCCO,,-3.58%
CN[C@@H]1[C@@H](O)[C@@H](O[C@@H]2[C@@H](O)[C@H](OC3O[C@H](CN)[C@@H](O)[C@H](O)[C@H]3O)[C@@H](N)C[C@H]2NC(=O)[C@@H](O)CN)OC[C@]1(C)O (stereo partly specified),,-12.7% [at 26.4 µM]
C=Cc1c(C)c2cc3nc(c(CC(=O)N[C@@H](CC(=O)O)C(=O)O)c4nc(cc5[nH]c(cc1[nH]2)c(C)c5CC)C(C)=C4C(=O)O)[C@@H](CCC(=O)O)[C@@H]3C,,1.87%
CC(C)CCC[C@@H](C)[C@H]1CC[C@H]2[C@@H]3CC=C4C[C@@H](O)CC[C@]4(C)[C@@H]3CC[C@]12C,inactive [at 26.4 µM],
